From PubChem BioAssay AID1159580 (chemical genetic matrix, 2015)
The whole screen tested about 5,500 compounds, of which about 2,000 (36%) were called active. About 18% were inconclusive and are not listed. Rule as the data show it: active = normalized growth mostly below about 0.91 (no sharp cut-off); inconclusive = no clear call, values can overlap the other calls; inactive = mostly above about 0.92. The list shows a part of the results.

Assay: chemical genetic growth profiling, strain panel (AID 1159580);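 also: tested at 20 µM; growth read once vehicle control cultures reached saturation at 30 °C; 1 = growth at the plate median or of vehicle wells; lower values mean less growth of the strain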
Conditions: growth OD

Measured: normalized growth

CCCCC(CC)CN=C(N)NC(N)=NCCCCCCN=C(N)NC(N)=NCC(CC)CCCC (centres undefined)
active: S. cerevisiae deletion strains, locus YKL009W, strain mrt4, hits give low values 0.0745 | S. cerevisiae deletion strains, locus YKL068W, hits give low values 0.0576 | S. cerevisiae deletion strains, locus YKL085W, strain MDH1 (second series), hits give low values 0.0564 | S. cerevisiae deletion strains, locus YKL085W, strain MDH1, hits give low values 0.0564 | S. cerevisiae deletion strains, locus YKL160W, strain elf1, hits give low values 0.0635 | S. cerevisiae deletion strains, locus YKL190W, strain CNB1, hits give low values 0.05 | S. cerevisiae deletion strains, locus YKR001C, strain vps1, hits give low values 0.0639 | S. cerevisiae deletion strains, locus YKR026C, strain gcn3, hits give low values 0.0659 | S. cerevisiae deletion strains, locus YKR091W, strain srl3, hits give low values 0.0594 | S. cerevisiae deletion strains, locus YLL001W, strain dnm1, hits give low values 0.0606 | S. cerevisiae deletion strains, locus YLL026W, hits give low values 0.0577 | S. cerevisiae deletion strains, locus YLL041C, strain sdh2, hits give low values 0.0581 | S. cerevisiae deletion strains, locus YLR027C, strain aat2, hits give low values 0.0557 | S. cerevisiae deletion strains, locus YLR039C, strain RIC1, hits give low values 0.0876 | S. cerevisiae deletion strains, locus YLR058C, strain SHM2, hits give low values 0.0571 | S. cerevisiae deletion strains, locus YLR102C, strain apc9, hits give low values 0.0596 | S. cerevisiae deletion strains, locus YLR113W, strain HOG1, hits give low values 0.113 | S. cerevisiae deletion strains, locus YLR221C, strain rsa3, hits give low values 0.0636 | S. cerevisiae deletion strains, locus YLR258W, strain gsy2, hits give low values 0.0577 | S. cerevisiae deletion strains, locus YLR262C, strain YPT6 (second series), hits give low values 0.0725 | S. cerevisiae deletion strains, locus YLR262C, strain YPT6, hits give low values 0.104 | S. cerevisiae deletion strains, locus YLR268W, strain sec22, hits give low values 0.0602 | S. cerevisiae deletion strains, locus YLR320W, strain mms22, hits give low values 0.0987 | S. cerevisiae deletion strains, locus YLR330W, strain CHS5, hits give low values 0.0561 | S. cerevisiae deletion strains, locus YLR342W, strain FKS1 (second series), hits give low values 0.0721 | S. cerevisiae deletion strains, locus YLR342W, strain FKS1, hits give low values 0.0635 | S. cerevisiae deletion strains, locus YLR357W, strain rsc2, hits give low values 0.127 | S. cerevisiae deletion strains, locus YLR370C, strain arc18, hits give low values 0.0632 | S. cerevisiae deletion strains, locus YLR371W, strain rom2, hits give low values 0.0612 | S. cerevisiae deletion strains, locus YLR384C, strain iki3, hits give low values 0.0589 | S. cerevisiae deletion strains, locus YLR418C, strain cdc73, hits give low values 0.0906 | S. cerevisiae deletion strains, locus YML016C, strain PPZ1, hits give low values 0.0539 | S. cerevisiae deletion strains, locus YML032C, strain rad52, hits give low values 0.0626 | S. cerevisiae deletion strains, locus YML120C, strain ndi1, hits give low values 0.0582 | S. cerevisiae deletion strains, locus YML124C, strain tub3, hits give low values 0.058 | S. cerevisiae deletion strains, locus YMR058W, strain fet3, hits give low values 0.0606 | S. cerevisiae deletion strains, locus YMR078C, strain ctf18, hits give low values 0.0695 | S. cerevisiae deletion strains, locus YMR125W, strain sto1, hits give low values 0.0772 | S. cerevisiae deletion strains, locus YMR129W, hits give low values 0.0584 | S. cerevisiae deletion strains, locus YMR205C, strain PFK2, hits give low values 0.0839 | S. cerevisiae deletion strains, locus YMR223W, strain ubp8, hits give low values 0.0589 | S. cerevisiae deletion strains, locus YMR231W, strain pep5, hits give low values 0.0657 | S. cerevisiae deletion strains, locus YMR263W, strain SAP30, hits give low values 0.0593 | S. cerevisiae deletion strains, locus YMR307W, strain GAS1, hits give low values 0.118 | S. cerevisiae deletion strains, locus YNL067W, strain RPL9B, hits give low values 0.051 | S. cerevisiae deletion strains, locus YNL071W, strain lat1, hits give low values 0.0619 | S. cerevisiae deletion strains, locus YNL128W, strain TEP1, hits give low values 0.0666 | S. cerevisiae deletion strains, locus YNL183C, strain NPR1, hits give low values -0.00134 | S. cerevisiae deletion strains, locus YNL209W, strain ssb2, hits give low values 0.0592 | S. cerevisiae deletion strains, locus YNL233W, strain BNI4, hits give low values 0.06 | S. cerevisiae deletion strains, locus YNL248C, strain rpa49, hits give low values 0.0743 | S. cerevisiae deletion strains, locus YNL250W, strain rad50, hits give low values 0.0631 | S. cerevisiae deletion strains, locus YNL271C, strain bni1, hits give low values 0.0667 | S. cerevisiae deletion strains, locus YNL298W, strain CLA4, hits give low values 0.0608 | S. cerevisiae deletion strains, locus YNL307C, strain MCK1, hits give low values 0.0671 | S. cerevisiae deletion strains, locus YNL322C, strain KRE1 (second series), hits give low values 0.0646 | S. cerevisiae deletion strains, locus YNL322C, strain KRE1, hits give low values 0.05 | S. cerevisiae deletion strains, locus YNR049C, strain mso1, hits give low values 0.058 | S. cerevisiae deletion strains, locus YNR052C, strain pop2, hits give low values 0.0629 | S. cerevisiae deletion strains, locus YOL006C, strain TOP1, hits give low values 0.124 | S. cerevisiae deletion strains, locus YOL012C, strain htz1 0.144 | S. cerevisiae deletion strains, locus YOL147C, strain pex11, hits give low values 0.058 | S. cerevisiae deletion strains, locus YOR001W, strain rrp6, hits give low values 0.0671 | S. cerevisiae deletion strains, locus YOR061W, strain CKA2, hits give low values 0.0521 | S. cerevisiae deletion strains, locus YOR069W, strain VPS5, hits give low values 0.0535 | S. cerevisiae deletion strains, locus YOR070C, strain gyp1, hits give low values 0.0584 | S. cerevisiae deletion strains, locus YOR080W, strain dia2, hits give low values 0.0635 | S. cerevisiae deletion strains, locus YOR083W, strain WHI5, hits give low values 0.0619 | S. cerevisiae deletion strains, locus YOR106W, strain vam3, hits give low values 0.0658 | S. cerevisiae deletion strains, locus YOR136W, strain idh2, hits give low values 0.0692 | S. cerevisiae deletion strains, locus YOR144C, strain elg1, hits give low values 0.0567 | S. cerevisiae deletion strains, locus YOR184W, strain ser1, hits give low values 0.0701 | S. cerevisiae deletion strains, locus YOR231W, strain MKK1, hits give low values 0.0983 | S. cerevisiae deletion strains, locus YOR265W, strain rbl2, hits give low values 0.0559 | S. cerevisiae deletion strains, locus YOR270C, strain vph1, hits give low values 0.0983 | S. cerevisiae deletion strains, locus YOR290C, strain snf2, hits give low values 0.0664 | S. cerevisiae deletion strains, locus YOR316C, strain cot1, hits give low values 0.0588 | S. cerevisiae deletion strains, locus YPL051W, strain arl3, hits give low values 0.0606 | S. cerevisiae deletion strains, locus YPL055C, strain LGE1, hits give low values 0.0672 | S. cerevisiae deletion strains, locus YPL078C, strain atp4, hits give low values 0.0617 | S. cerevisiae deletion strains, locus YPL106C, strain sse1, hits give low values 0.0996 | S. cerevisiae deletion strains, locus YPL240C, strain hsp82, hits give low values 0.0572 | S. cerevisiae deletion strains, locus YPL256C, strain CLN2, hits give low values 0.111 | S. cerevisiae deletion strains, locus YPR119W, strain clb2, hits give low values 0.0609 | S. cerevisiae deletion strains, locus YPR141C, strain kar3, hits give low values 0.0639 | S. cerevisiae deletion strains, locus YPR163C, strain tif3, hits give low values 0.0715 | S. cerevisiae deletion strains, locus YPR167C, strain met16, hits give low values 0.0622 | S. cerevisiae deletion strains, strain wtn01, hits give low values 0.0578 | S. cerevisiae strains, strain wild type, hits give low values 0.0505
